Hits are enriched below; roughly 2.6% of the tested compounds scored in any of these assays.
PABP FP inh: PABP-poly(A) binding inhibition; P11940; PABP-poly(A) RNA binding, fluorescence polarization; calls only at 35 µM; actives 1% (n = 290,000);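 further: calls also rest on retests at 20 µM and on dose response follow-up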
A3G deaminase: blocks human APOBEC3G single-stranded DNA deamination; actives 0.28% (n = 330,000); Q9HC16; recombinant A3G, ssDNA deamination FAM/TAMRA fluorescence; inhibition, % at 20 µM;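 active means inhibition of at least 40% at 20 µM, with no more than 30% in the related APOBEC3A deaminase screen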;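 further: plate controls were DMSO wells with A3G for no effect and wells lacking A3G enzyme for full effect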
Target sequence (Q9HC16 whole entry, looked up): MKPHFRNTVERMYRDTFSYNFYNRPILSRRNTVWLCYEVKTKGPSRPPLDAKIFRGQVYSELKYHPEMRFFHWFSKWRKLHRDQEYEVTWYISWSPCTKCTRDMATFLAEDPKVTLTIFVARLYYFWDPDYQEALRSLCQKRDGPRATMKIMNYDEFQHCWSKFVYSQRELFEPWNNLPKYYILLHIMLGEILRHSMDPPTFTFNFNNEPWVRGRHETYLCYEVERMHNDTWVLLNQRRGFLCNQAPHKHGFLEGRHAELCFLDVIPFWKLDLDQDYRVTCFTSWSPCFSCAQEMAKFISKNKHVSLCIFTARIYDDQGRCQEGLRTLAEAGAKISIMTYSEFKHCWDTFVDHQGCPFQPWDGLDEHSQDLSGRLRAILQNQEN
PABP1 MLLE inh: inhibitors of microRNA-mediated deadenylation, human PABP1 MLLE binding; P11940; GST-MLLE / FITC-PAM2 fluorescence polarization; inhibition, % at 20 µM; actives 0.36% (n = 360,000); AID 588489; in the data active means inhibition above about 35%, passing the limit was not always enough;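 further: plate controls were DMSO wells with GST-MLLE for no effect and wells lacking GST-MLLE protein for full effect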
eIF4H inh: inhibitors of RNA binding by human eIF4H; Q15056; eIF4H fluorescence polarization binding assay; inhibition, % at 35 µM; actives 0.94% (n = 290,000); AID 2012;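 further: calls also rest on retests at 20 µM and on dose response follow-up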
APOBEC3A inh: human APOBEC3A DNA deaminase inhibition; actives 0.41% (n = 330,000); inhibition, % at 20 µM; AID 493011; P31941; recombinant A3A, FAM/TAMRA ssDNA deamination fluorescence;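 active means at least 40% inhibition at 20 µM here, with at most 30% in a related deaminase screen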;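 further: plate controls were A3A with DMSO for no effect and wells lacking A3A enzyme for full effect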
PHOSPHO1 block: inhibitors of human PHOSPHO1 phosphatase | recombinant PHOSPHO1, absorbance phosphatase assay | inhibition, % at 13.3 µM | actives 1.1% (n = 290,000) | AID 1565; in the data active means inhibition above about 60%
Target sequence (Q8TCT1 whole entry, looked up): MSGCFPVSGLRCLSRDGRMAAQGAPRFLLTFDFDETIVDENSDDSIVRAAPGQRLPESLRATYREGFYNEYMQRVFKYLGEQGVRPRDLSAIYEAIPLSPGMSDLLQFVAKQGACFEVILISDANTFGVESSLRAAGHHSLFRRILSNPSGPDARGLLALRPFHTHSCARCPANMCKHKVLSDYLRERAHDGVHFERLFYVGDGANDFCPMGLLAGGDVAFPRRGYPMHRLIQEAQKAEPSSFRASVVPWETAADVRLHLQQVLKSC
Starred values were filed as active, the others as inactive. Unless noted, how the calls were made is not given here.

What do the screens show for `CCN1CCN(Cc2c(O)ccc3c2O/C(=C\c2ccccc2)C3=O)CC1`?
PABP FP inh: inactive; A3G deaminase: -6; PABP1 MLLE inh: 16; eIF4H inh: inconclusive; APOBEC3A inh: 1; PHOSPHO1 block: -114

Results for Cc1c(C(=O)NCc2ccc3c(c2)OCO3)sc(=O)n1Cc1ccc(-c2ccccc2)cc1 ?
PABP1 MLLE inh: -9

How did Cc1cccc(Nc2nnc(SCC3CCCCO3)s2)c1C (stereo not given) do in these assays?
PABP FP inh: inactive; A3G deaminase: 0; PABP1 MLLE inh: 9; eIF4H inh: 1.8*; APOBEC3A inh: -1; PHOSPHO1 block: 1

Results for COc1ccc(O)c(C(=O)c2cc(C#N)c(=O)n(CC3CCCO3)c2)c1 (stereo not given) ?
PABP FP inh: inactive; A3G deaminase: -2; PABP1 MLLE inh: -46; eIF4H inh: 9; APOBEC3A inh: 3; PHOSPHO1 block: 64*

What do the screens show for `COCCNC(=S)N/N=C(\C)c1ccccc1O`?
PABP FP inh: inactive; PABP1 MLLE inh: 44*; eIF4H inh: 6; PHOSPHO1 block: -2

Results for Cc1ccc(Oc2coc3cc(OC(=O)c4cccs4)ccc3c2=O)cc1 ?
PABP FP inh: inactive; A3G deaminase: 3; PABP1 MLLE inh: -9; eIF4H inh: 0; APOBEC3A inh: 4; PHOSPHO1 block: 6

Results for Cn1c(=O)[nH]c2c(nc(-c3ccc(Cl)cc3)n2C)c1=O ?
PABP FP inh: inactive; A3G deaminase: -8; PABP1 MLLE inh: 12; eIF4H inh: 61; APOBEC3A inh: -5; PHOSPHO1 block: 19

What do the screens show for `Cc1cc(C)c(S(=O)(=O)c2cccc(Br)c2C)c(Cl)n1`?
PABP FP inh: inactive; PABP1 MLLE inh: 7; eIF4H inh: -4

How did Cn1c(SCC(=O)Nc2ccc3c(c2)OCO3)nnc1C(F)(F)F do in these assays?
A3G deaminase: -9; PABP1 MLLE inh: 12; APOBEC3A inh: -6

Results for CCOc1ccccc1N1CCN(CC(=O)N(CC(C)C)c2c(N)n(CC(C)C)c(=O)[nH]c2=O)CC1 ?
PABP FP inh: active; A3G deaminase: -6; PABP1 MLLE inh: -4; eIF4H inh: 9.0*; APOBEC3A inh: 1; PHOSPHO1 block: 8

What do the screens show for `CCOc1ccc(-c2csc(N)c2C(=O)OC)cc1`?
PABP FP inh: inactive; A3G deaminase: 15; PABP1 MLLE inh: 24; eIF4H inh: 9; APOBEC3A inh: -1; PHOSPHO1 block: 62*

What do the screens show for `Cc1cccc(/C=N/NC(=O)c2ccc(NC(=O)c3cccc(Cl)c3)cc2)n1`?
PABP FP inh: inactive; A3G deaminase: -6; PABP1 MLLE inh: -7; eIF4H inh: -1; APOBEC3A inh: -4; PHOSPHO1 block: 32

Results for O=C(NC(=S)Nc1ccc2c(c1)OCO2)c1ccccc1 ?
PABP FP inh: inactive; A3G deaminase: -1; PABP1 MLLE inh: 17; eIF4H inh: 0; APOBEC3A inh: -1; PHOSPHO1 block: -65

What do the screens show for `CNc1nc(-c2c[nH]c3ccccc23)cs1`?
PABP FP inh: inactive; A3G deaminase: -2; PABP1 MLLE inh: -92; eIF4H inh: 5; APOBEC3A inh: 1; PHOSPHO1 block: 100*

How did CC(=O)Nc1ccc2[nH]c(C)cc(=O)c2c1 do in these assays?
PABP FP inh: inactive; A3G deaminase: -2; PABP1 MLLE inh: -10; eIF4H inh: 1; APOBEC3A inh: -2; PHOSPHO1 block: 5

Results for COc1cc([N+](=O)[O-])ccc1-c1ccc(C(=O)Nc2ccc(NC(C)=O)cc2)o1 ?
PABP FP inh: inactive; PABP1 MLLE inh: -12; eIF4H inh: 9; PHOSPHO1 block: -72

What do the screens show for `COc1ccc(-c2csc(C(C)(O)c3ccccc3)n2)cn1` (stereo not given)?
PABP1 MLLE inh: -11

How did COc1cc(/C=C/C(=O)Nc2nnc(CC(C)(C)C)s2)cc(OC)c1OC do in these assays?
PABP FP inh: inactive; A3G deaminase: 35; PABP1 MLLE inh: 44*; eIF4H inh: -4; APOBEC3A inh: 3; PHOSPHO1 block: 13

How did Cc1cc(NC(=O)c2cc(-c3cccc(OCC(C)C)c3)nc3ccccc23)no1 do in these assays?
PABP FP inh: inactive; A3G deaminase: -9; PABP1 MLLE inh: 14; eIF4H inh: -1; APOBEC3A inh: -4; PHOSPHO1 block: 3

How did COc1ccc(Cc2c(C(C)(C)C)nc3c(C)cc(Br)cn23)c(C)c1 do in these assays?
PABP1 MLLE inh: 47*

How did CCOC(=O)Cn1cc(C#N)c2ccccc21 do in these assays?
PABP FP inh: inactive; A3G deaminase: -9; PABP1 MLLE inh: -8; eIF4H inh: -14; APOBEC3A inh: -2; PHOSPHO1 block: 30

What do the screens show for `CCCn1cnc2cc(NC(=O)c3ccco3)ccc21`?
PABP FP inh: inactive; A3G deaminase: -7; PABP1 MLLE inh: -4; eIF4H inh: -5; APOBEC3A inh: -4; PHOSPHO1 block: 63*

Results for O=C(NCc1ccncc1)c1ccc(N2CCCC2)c([N+](=O)[O-])c1 ?
PABP FP inh: inactive; A3G deaminase: -4; PABP1 MLLE inh: -1; eIF4H inh: 105; APOBEC3A inh: -1; PHOSPHO1 block: 10

What do the screens show for `COc1cccc2c1-c1c(C(=O)O)cccc1C2=O`?
PABP FP inh: inactive; A3G deaminase: -7; PABP1 MLLE inh: 11; eIF4H inh: 2; APOBEC3A inh: 0; PHOSPHO1 block: 14

How did c1cc(N2CCCC2)ccc1C(c1nnnn1C1CCCCC1)N1CCOCC1 (stereo not given) do in these assays?
PABP FP inh: inactive; A3G deaminase: 4; PABP1 MLLE inh: -30; eIF4H inh: -1; APOBEC3A inh: 0; PHOSPHO1 block: 92*

What do the screens show for `Cc1ccc(C)c2c1cc(C)c1nnc(SCC(=O)c3cccs3)n12`?
PABP FP inh: inactive; A3G deaminase: -8; PABP1 MLLE inh: -43; eIF4H inh: -5; APOBEC3A inh: -5; PHOSPHO1 block: -16

How did CCCCC(=O)N1CCN(c2nc3ccc(Cl)cc3s2)CC1 do in these assays?
PABP FP inh: inactive; A3G deaminase: 1; PABP1 MLLE inh: -12; eIF4H inh: -12; APOBEC3A inh: 3; PHOSPHO1 block: 41

What do the screens show for `Cc1ccc(OC2CCN(C(=O)[C@H]3O[C@@H](n4ccc(N)nc4=O)[C@H](O)[C@@H]3O)CC2)cc1`?
PABP1 MLLE inh: 8

What do the screens show for `Fc1ccc(NC(=S)NN=C2CCCCCC2)cc1`?
PABP FP inh: inactive; A3G deaminase: -7; PABP1 MLLE inh: 29; eIF4H inh: 1; APOBEC3A inh: -6; PHOSPHO1 block: 100*

Results for COc1ccc(C)cc1NC(=O)C(NC(=O)c1cc(OC)c(OC)c(OC)c1)C(C)C (stereo not given) ?
PABP FP inh: active; A3G deaminase: -7; PABP1 MLLE inh: -8; eIF4H inh: 91*; APOBEC3A inh: -2; PHOSPHO1 block: 17

How did C/C=C1\NC(=O)[C@H](C)NC(=O)[C@@H](NC(=O)[C@@H](Cc2ccc(O)cc2)NC(=O)[C@@H](NC(=O)/C(C)=C/C)C(C)C)[C@@H](C)OC(=O)[C@H](CCCCc2ccc(O)cc2)NC(=O)[C@@H](CCC(=O)O)NC1=O do in these assays?
A3G deaminase: -5; PABP1 MLLE inh: 13; APOBEC3A inh: -1
